In all, about 300,000 compounds went through this assay and about 3,600 (1.2%) were called active. The sample as a whole holds a higher share of actives than the screen did. Values without a mark were called inactive. Rule as the data show it: active = activation above about 30% (passing the limit was not always enough); inconclusive = no clear call, values can overlap the other calls. Where a SMILES comes first, the peptide text is derived from it. [ ]: non-standard residue; d: D form. The star is where a group is joined. PhAc = O=C(Cc1ccccc1)*

This assay in a line: Wnt/beta-catenin pathway activators, primary screen, cell-based, plate reader, single point (AID 743398).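 Also: 0% = neutral control wells and 100% = positive control wells.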 The conditions noted are these: Wnt/beta-catenin reporter cell assay, activator, at 9.35 µM, hits give high values.
On to `CCCCNc1cccc2c1S(=O)(=O)N[C@@H](C)CO2`, for which the activation was -1.25%.

Turning to `Cc1cc(OC(=O)NCCc2ccc(F)cc2)ccc1F`, the activation was 2.45%.

As for `CCOC(=O)N1CCN(C(=O)COc2ccc3oc4c(c3c2)CCCC4)CC1`, the activation was -0.344%.

Turning to `CC1Cc2ccccc2N1CC(=O)Nc1ccc(S(N)(=O)=O)cc1` (configuration not stated), the activation was 39% (active).

Consider `Fc1ccccc1-c1cc2cc3c(cc2cn1)OCO3`, for which the activation is 40.7% (active).

As for `O=S(=O)(Nc1ccc2cn[nH]c2c1)c1ccccc1`, the activation was -1.72%.

Regarding `CC(Sc1ccc(S(=O)(=O)N2CCN(C)CC2)cn1)C(=O)NC1CCCC(C)C1C` (configuration not stated), the activation is -1.63%.

Turning to `Nc1nc2c(ncn2[C@@H]2O[C@H](C(=O)N[C@H](Cc3ccccc3)C(=O)NCC3CCCCC3)[C@@H](O)[C@H]2O)c(=O)[nH]1`, the activation was -6.28%.

With `CCOC(=O)N1CCN(C(=O)c2ccccc2N(Cc2ccccc2)S(=O)(=O)c2ccc(OC)cc2)CC1`, the activation is -3.31%.

Consider `CC[C@H](NC(=O)[C@H](Cc1ccccc1)NC(=O)[C@H]1O[C@@H](n2cnc3c(=O)[nH]c(N)nc32)[C@H](O)[C@@H]1O)c1ccccc1`, for which the activation was -0.864%.

Turning to `O=C(Cn1c(=S)nc2ccccn21)N1CCc2ccccc2C1`, the activation was 17.7%.

On to `CCOC(=O)c1cc2c(nc1NC(=S)Nc1ccccc1)CC(C)(CC)OC2` (configuration not stated), for which the activation is 9.37%.

Consider `CCOc1cccc(/C=C/c2ccc3ccccc3n2)c1OC(C)=O`, for which the activation was 7.85%.

For the compound `COc1ccc(-c2nnc(-c3ccc4ccccc4c3)o2)cc1`, the activation was 3.21%.

Regarding `Cc1ccc(F)c(S(=O)(=O)NC(=O)C2(C)CCN2C(=O)c2ccco2)c1` (configuration not stated), the activation is -0.487%.

On to `Cn1cccc1C(=O)NNC(=O)COc1ccc(Br)cc1`, for which the activation was 3.43%.

As for `O=C(COC(=O)c1ccc(O)cc1O)c1ccc2c(c1)OCCO2`, the activation is 53.6% (active).

As for `CC1CCCN(c2cccc3c2S(=O)(=O)N(Cc2ccc(F)cc2)[C@@H](C)[C@H](c2ccccc2)O3)C1` (some centres not stated), the activation is -2.02%.

`COC(=O)C1=C(C(=O)OC)C2C=C(C(C)C)C1C(=O)C2(C)O` (configuration not stated): the activation was -3.31%.

Take `Cc1nonc1NC(=O)c1oc2ccccc2c1C`: the activation was 8.7%.

On to `O=C(NCCC1=CCCCC1)c1ccc(-n2cncn2)cc1`, for which the activation is 36.7% (active).

`COC(=O)c1ccc(CSc2nncn2N)cc1`: the activation is -7.5%.

In the case of `COC(=O)c1sccc1NC(=O)c1ccc(Cl)cc1`, the activation was -0.421%.

Take `C=CCN=C1NC(c2ccccc2)C(C(=O)OC)=C(C)N1Cc1ccc(C(F)(F)F)cc1` (configuration not stated): the activation is -8.4%.

Turning to `CN(C)c1ccc(C2Nc3ccccc3C(=O)N2NS(=O)(=O)c2ccccc2)cc1` (configuration not stated), the activation was -0.625%.

`Cc1cccc(C(=O)C(O)(c2ccccc2)C2CCCCC2=O)c1` (configuration not stated): the activation is -5.91%.

Regarding `COc1cc(/C=C2/C(=O)ON=C2C)ccc1OCc1ccccc1F`, the activation was 48.1% (active).

Turning to `O=S(=O)(NCc1ccccn1)c1ccc(Br)s1`, the activation is -6.83%.

With `Cc1ccc(S(=O)(=O)NCCC(=O)Nc2ccc(C)c(Cl)c2)cc1C`, the activation was -1.93%.

On to `CCOC(=O)c1cn[nH]c1NC(=S)Nc1ccccc1`, for which the activation was 48.2% (active).

In the case of `CCCCOCCCNC(=O)C[C@@H]1C[C@@]2(C(=O)OCC)CCCC=C2N(CCC2=CCCCC2)C1=O`, the activation is -4.42%.

As for `CCCNC(=O)C1(C)CCCN(Cc2cccc(C(F)(F)F)c2)C1` (configuration not stated), the activation was -4.42%.

In the case of `CCC(=O)Nc1sc(C(=O)Nc2ccccc2)c(C)c1C(=O)OC`, the activation is 68.1% (active).

For `O=C(NN=Cc1ccco1)C(=O)Nc1ccc(Cl)c([N+](=O)[O-])c1`, the activation was -3.58%.

As to `COc1ccc(C(=O)O/N=C(\N)c2ccccn2)cc1[N+](=O)[O-]`, the activation was 17%.

On to `OC(c1ccccc1)c1nc(-c2cnc3ccccc3c2)cs1` (configuration not stated), for which the activation is 50.7% (active).

Take `CC(C)c1cccc(-c2csc(C(O)c3ccccc3)n2)c1` (configuration not stated): the activation was 1.98%.

Turning to `c1ccc(CNCc2ccc(CNCc3ccccc3)cc2)cc1`, the activation was 0.235%.

In the case of `CCOC(=O)C1(C)CCCN(C(=O)c2cccc(Cl)c2)C1` (configuration not stated), the activation is -1.09%.

In the case of `CC1(C(=O)Nc2cccc3cccnc23)CCN1C(=O)CCC1CCCC1` (configuration not stated), the activation is -4.88%.

`Cc1cccc(C)c1Cn1c(C)c(C(=O)NCc2cccc(Cl)c2)sc1=O`: the activation was -7.17%.

Take `CCCn1c(N)c(C(=O)CSc2nnc(-c3cccnc3)n2-c2ccc(C)cc2C)c(=O)[nH]c1=O`: the activation is -2.6%.

Regarding `Cc1nc(NC(=O)C2CCCCC2)sc1C`, the activation is 37.5% (active).

For `Cc1nc(NC(=O)c2ccc3c(c2)OCCO3)ccc1Br`, the activation was 48.4% (active).

With `CC(C)Cc1cc(C(=O)NCCc2ccccc2)no1`, the activation is 28.6%.

As for `CN(c1ccccc1)S(=O)(=O)c1ccc(Cl)c(C(=O)NCCc2c[nH]c3ccccc23)c1`, the activation is -0.321%.

With `COC(=O)c1ccc(CN2C(=O)[C@]3(OCCC=C[C@H]3C)c3c(Br)cccc32)cc1`, the activation is -10.3%.

Turning to `C#CCN(C[C@@H]1[C@@H](OC(=O)NC2CC2)[C@@H](OC(=O)NC2CC2)Cn2c(=O)ccc(=O)n21)S(=O)(=O)c1ccc(C)cc1`, the activation was -2.83%.

Take `Cc1ccn(-c2cccc(-n3ccc(C)n3)n2)n1`: the activation is 57.6% (active).

Turning to `Cc1cc2c(cc1C)N1C(=O)c3cc4ccccc4cc3NC(=O)C1C(=O)N2` (configuration not stated), the activation is -1.58%.

Turning to `CC(=O)C1=C(C)N(Cc2ccc(Cl)cc2)C(=S)NC1c1ccc(F)cc1` (configuration not stated), the activation was -10%.

As for `Cc1cc(N2CCN(C(=O)OC(C)(C)C)C[C@H]2C)ccc1N1CCN(Cc2ccccc2)[C@H](C)C1`, the activation was -18.5%.

Take `O=C(Nc1c(Cl)c(C2CC2)nn1-c1ccccc1)C(Cl)(Cl)Cl`: the activation was -2.16%.

For `CCOc1ccc2nc(NC(=O)c3cc([N+](=O)[O-])ccc3N3CCOCC3)sc2c1`, the activation is -0.111%.

As to `COc1ccccc1N1CCN(C(=O)Cn2nnc(-c3cccs3)n2)CC1`, the activation is -9.59%.

Consider `Cc1ccnc(NC(=O)CCNS(=O)(=O)c2ccc(C)c(C)c2)c1`, for which the activation is 35.8% (active).

Consider `COc1cc(OC)cc(-c2cc3ccc(F)cc3cn2)c1`, for which the activation is 42.1% (active).

Consider `CC(C)C[C@@H](NC(=O)[C@H]1CCCN1C(=O)Cc1ccccc1)C(N)=O` (PhAc-[dP]-[dL]-NH2), for which the activation was 0.192%.

With `COc1ccccc1C1/C(=C(/O)c2ccc(OC(C)C)cc2)C(=O)C(=O)N1c1cc(C)on1` (configuration not stated), the activation is -12%.

Take `Cc1ccc(NC(=O)c2c(NC(=O)CCC(=O)O)sc3c2CCCCC3)cc1`: the activation was 29.5%.

In the case of `O=C(COC(=O)c1ccc(O)cc1O)NC(=O)c1ccccc1`, the activation is -3.61%.

As for `COc1cccc(OCc2cc(C(=O)N3CCN(C(=O)c4ccco4)CC3)no2)c1`, the activation is 31.4% (active).

In the case of `CC1CC(C)CN(CC(=O)Nc2ccc(S(N)(=O)=O)cc2)C1` (configuration not stated), the activation was -0.27%.

On to `Cc1cccc(-c2nc3ccc(C(=O)NCCN4CCN(C)CC4)cc3nc2-c2cccc(C)c2)c1`, for which the activation was 2.48%.

As to `Nc1[nH]c(C(=O)c2ccccc2)c(-c2ccc(Cl)cc2Cl)c1C(=O)c1ccccc1`, the activation was 3.74%.

In the case of `CN1CCN(c2ccc3c(c2)OC[C@H](Cc2ccccc2)NS3(=O)=O)CC1`, the activation was -3.42%.

With `COCCNC(=S)N(C)[C@H]1C[C@H]2c3[nH]c4ccccc4c3CCN2C[C@H]1[C@H](C)O`, the activation was -0.111%.

With `CC(C)(C)C1CCC(=O)N2CCC[C@]2(c2ccccc2)C1` (some centres not stated), the activation is -2.76%.

As to `Cc1ccc(-c2nc(-c3ccncc3)no2)c(C)c1`, the activation was 0.571%.

As to `COc1ccccc1NC(=O)/C=C/C(=O)O`, the activation is 0.198%.

Regarding `O=C(NCC(=O)N1CCCCCCC1)c1ccccc1Cl`, the activation is 12.1%.

As to `Cn1ccc(NC(=O)Nc2ccc(Cl)cc2)n1`, the activation was 20.1%.

On to `O=C(O)Cn1cnc2c(NCc3ccccc3)ncnc21`, for which the activation was -0.517%.

`CC(C)[C@@H](C)/C=C/[C@@H](C)[C@H]1CC[C@@H]2[C@]1(C)CCC1[C@]23C=C[C@]2(C[C@@H](O)CC[C@]12C)N(c1ccc([N+](=O)[O-])cn1)O3` (some centres not stated): the activation was -14.5%.

With `Cc1cc(C)nc(Nc2cc([N+](=O)[O-])ccc2C)n1`, the activation was -0.166%.

For the compound `Cn1cnnc1SCC(=O)Nc1ccc(N2CCOCC2)cc1`, the activation is -1.68%.

For `CCOc1cccc2cc(C(=O)OCC(=O)Nc3c(C)cccc3CC)c(=O)oc12`, the activation was 8.56%.

Consider `CCN(CC)C(=O)c1sc2nc(-c3ccccc3)ccc2c1N`, for which the activation was 10.1%.

Consider `COc1ccc(C(C)(O)c2nc(-c3cc(F)cc(F)c3)cs2)cc1` (configuration not stated), for which the activation was -1.38%.

As for `CCOC(=O)N1CCC(Nc2c(NCCCN3CCN(c4ccc(OC)cc4)CC3)c(=O)c2=O)CC1`, the activation is 33.6% (active).

As for `COCCCn1c(C(=O)NC2CCCCC2)cc2c(=O)n3cccc(C)c3nc21`, the activation was -1.3%.

Take `O=[N+]([O-])c1cc(Br)c(O)c(/C=N/Nc2nc3ccccc3s2)c1`: the activation was 8.44%.

As for `Cc1[nH]c2ccccc2c1CC(=O)Nc1ccc(Nc2cccnc2)c(-c2cccc(Cl)c2)c1`, the activation was -2.14%.

Consider `O=C(/C=C/c1ccc([N+](=O)[O-])o1)NNC(=O)c1ccc(F)cc1`, for which the activation was 37.2% (active).

Take `COc1cccc(-c2cnc3c(NC(C)=O)cc(-c4cc(F)ccc4OC)cn23)c1`: the activation was -0.939%.

Consider `COc1cc(OC)cc(-c2c(-c3ccc(F)cc3)c3cc(-c4ccc5cc[nH]c5c4)ccc3n2C)c1`, for which the activation is -17.5%.

On to `CCOC(=O)c1ccc(NC(=S)Nc2cc(C)cc(C)n2)cc1`, for which the activation is -1.38%.

On to `Clc1ccc(-c2csc(-c3ccncc3)n2)cc1`, for which the activation is 6.51%.

Turning to `CC1(C)OC(=O)C2=C(CC(CCc3ccccc3)OC2c2ccc(Cl)cc2)O1` (configuration not stated), the activation was -2.32%.

On to `COc1cccc(-c2nc3cc(C)ccc3o2)c1`, for which the activation is 40.6% (active).

In the case of `COc1ccc(C2=NN(C(=O)c3ccccc3C(=O)O)C(c3ccccc3O)C2)cc1` (configuration not stated), the activation was 42.7% (active).

As to `CCCCCCCCN1C(=O)[C@@H](CC(=O)N2CCN(C(=O)OCC)CC2)C[C@@]2(C(=O)OC)C1=C[C@H](C1CCCC1)O[C@@H]2C`, the activation was -4.17%.

These data come from PubChem BioAssay AID743398 (Broad Institute, 2014).
